Laboratory results: PubChem BioAssay (NCATS)
Values joined by “and” are separate entries in the source; they are usually repeats but may differ in a detail not shown here. Identical values can stand only once. Results filed as inconclusive are left out. Entries that show only a call come without a potency. Unmarked numbers belong to inactive results. Active and inactive are the calls of the source. Unless noted, calls follow the shape of the dose curve; as a rule, active = well fitted curve in the direction sought with a large enough effect; inconclusive = small, poorly fitted or top-dose-only effect, or another doubt; inactive = no such curve, though single readings can be large; an effect the other way counts as inactive or inconclusive.

Legend:
[1] = molecular target: Voltage-gated inwardly rectifying potassium channel KCNH2 (Homo sapiens) (UniProt Q12809); test: qHTS Assay for Small Molecule Inhibitors of the Human hERG Channel Activity (AID 588834);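 also: lower thallium flux fluorescence means stronger hERG block; nearly all actives have a fitted effect of over 50% in size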; also: potency is read from the fitted curve at half-maximal effect
In short: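 Kinetic FDSS fluorescence; U2OS + hERG BacMam (~100 virus particles/cell); FluxOR Tl+ flux; ~10 min cpd; AC50 (Hill).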

[2] = molecular target: Luciferin 4-monooxygenase (Photinus pyralis) (UniProt P08659); test: Biochemical firefly luciferase enzyme assay for NPC (AID 624030); also: nearly all actives have a fitted effect of over 70% in size; also: potency is read from the fitted curve at half-maximal effect
In short: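 Direct inhibition of firefly luciferase enzyme (10 nM final, 50 mM Tris Acetate) assessed by luminescence within 5 minutes. Percent activity scaled between DMSO and PTC124 positive control, with concentration-effect curves classified by fit quality and response.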

[3] = S16 Schwann cell viability assay (CellTiter-Glo assay) (AID 624031);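 also: cellular ATP luminescence as a viability measure; nearly all actives have a fitted effect of over 70% in size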
In short: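 This viability control uses native rat S16 Schwann cells grown in DMEM plus 10% FBS. After a 24 h compound treatment at 37 °C, CellTiter-Glo luminescence reports ATP content, scaled against DMSO-treated and cell-free wells.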

[4] = S16 Schwann cell PMP22 intronic element firefly luciferase assay (AID 624032); also: nearly all actives have a fitted effect of over 30% in size; also: potency is read from the fitted curve at half-maximal effect
In short: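 Luciferase reporter of PMP22 intronic-element expression in stably transfected S16 rat Schwann cells, read by ONE-Glo luminescence after 24 h compound exposure at 37 C. Activity scaled between DMSO (0%) and positive-control PTC124; concentration-effect curves quality-classified.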

[5] = S16 Schwann cell PMP22 intronic element beta-lactamase assay (AID 624044; calls by dose curve; also: nearly all actives have a fitted effect of over 15% in size); conditions: S16 rat Schwann cells, PMP22 element beta-lactamase FRET, 24 h; ratio activity, negative = inhibition: at 38.3 µM (top of the series) unless noted
In short: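 Rat S16 Schwann cells with beta-Lac driven by a PMP22 intronic element, compound-treated 24 h at 37 °C. LiveBLAzer FRET B/G read: 460 nm normalized to potassium clavulanate vs DMSO; 535 nm FRET as viability; concentration-effect curves classified.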

Sequence of Luciferin 4-monooxygenase (Photinus pyralis) (P08659 whole entry, looked up): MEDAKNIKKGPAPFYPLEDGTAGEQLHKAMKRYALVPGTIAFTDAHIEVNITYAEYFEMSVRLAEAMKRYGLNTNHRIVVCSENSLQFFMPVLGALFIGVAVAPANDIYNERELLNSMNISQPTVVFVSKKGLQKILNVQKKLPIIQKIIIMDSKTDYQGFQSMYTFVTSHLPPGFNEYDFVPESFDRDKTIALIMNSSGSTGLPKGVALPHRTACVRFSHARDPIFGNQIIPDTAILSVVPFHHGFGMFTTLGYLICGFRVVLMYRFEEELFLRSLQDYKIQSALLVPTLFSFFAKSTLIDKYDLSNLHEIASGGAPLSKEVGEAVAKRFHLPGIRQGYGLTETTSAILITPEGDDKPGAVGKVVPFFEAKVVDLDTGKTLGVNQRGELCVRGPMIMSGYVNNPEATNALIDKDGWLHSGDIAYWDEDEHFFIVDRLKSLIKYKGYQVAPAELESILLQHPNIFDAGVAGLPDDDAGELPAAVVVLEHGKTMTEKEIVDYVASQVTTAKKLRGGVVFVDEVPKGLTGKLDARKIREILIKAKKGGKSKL
Sequence of Voltage-gated inwardly rectifying potassium channel KCNH2 (Homo sapiens) (Q12809 whole entry, looked up): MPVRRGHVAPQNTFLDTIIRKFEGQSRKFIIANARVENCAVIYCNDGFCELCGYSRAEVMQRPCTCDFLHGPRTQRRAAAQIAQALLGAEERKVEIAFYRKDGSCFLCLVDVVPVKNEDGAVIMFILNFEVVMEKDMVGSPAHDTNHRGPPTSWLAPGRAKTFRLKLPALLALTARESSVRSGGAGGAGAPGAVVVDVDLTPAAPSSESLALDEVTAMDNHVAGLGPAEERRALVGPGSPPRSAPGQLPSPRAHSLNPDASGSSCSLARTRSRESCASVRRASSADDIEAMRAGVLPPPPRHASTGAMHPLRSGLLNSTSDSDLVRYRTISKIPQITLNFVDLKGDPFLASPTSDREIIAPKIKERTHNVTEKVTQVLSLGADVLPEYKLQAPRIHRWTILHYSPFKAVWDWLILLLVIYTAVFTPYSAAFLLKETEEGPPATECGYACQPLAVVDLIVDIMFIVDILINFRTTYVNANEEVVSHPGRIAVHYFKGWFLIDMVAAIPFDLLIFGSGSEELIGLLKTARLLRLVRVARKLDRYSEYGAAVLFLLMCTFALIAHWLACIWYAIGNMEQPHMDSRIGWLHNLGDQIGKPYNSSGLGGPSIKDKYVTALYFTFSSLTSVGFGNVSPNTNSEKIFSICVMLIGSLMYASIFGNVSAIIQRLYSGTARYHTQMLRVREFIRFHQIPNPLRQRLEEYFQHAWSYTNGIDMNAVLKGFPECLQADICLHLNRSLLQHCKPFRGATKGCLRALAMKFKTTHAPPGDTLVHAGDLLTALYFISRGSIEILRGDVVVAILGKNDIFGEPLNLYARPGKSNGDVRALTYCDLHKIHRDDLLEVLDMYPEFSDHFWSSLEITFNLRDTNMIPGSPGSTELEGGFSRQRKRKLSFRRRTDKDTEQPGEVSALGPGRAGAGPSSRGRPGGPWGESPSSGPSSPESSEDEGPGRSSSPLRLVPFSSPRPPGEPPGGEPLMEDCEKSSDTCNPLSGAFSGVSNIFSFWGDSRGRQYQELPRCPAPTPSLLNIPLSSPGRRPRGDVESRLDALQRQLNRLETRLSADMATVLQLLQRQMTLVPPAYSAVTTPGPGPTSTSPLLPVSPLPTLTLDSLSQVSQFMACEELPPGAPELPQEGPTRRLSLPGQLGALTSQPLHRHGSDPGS

| SMILES | Potency [1] | Potency [2] | Potency [3] | Potency [4] | ratio activity, negative = inhibition [5] |
| --- | --- | --- | --- | --- | --- |
| O=[n+]1ccn([O-])c2ccccc21 | inactive | inactive | inactive | inactive | 6.86% |
| O=P(O)(O)OC[C@H]1O[C@](O)(COP(=O)(O)O)[C@@H](O)[C@@H]1O | inactive | inactive | inactive | inactive | 3.08% |
| O=C1[O][Bi][O]c2ccccc21 | inactive | inactive | inactive | inactive | 0.885% |
| CCN(CC)C(=O)c1cccnc1 | inactive | inactive | inactive | inactive | 2.08% |
| CO/N=C(\C(=O)N[C@@H]1C(=O)N2C(C(=O)[O-])=C(C[n+]3cccc4c3CCC4)CS[C@H]12)c1csc(N)n1 | inactive | inactive | inactive | inactive |  |
| CC(C)CCCC(C)NC(C)C (stereo unspecified) | inactive | inactive | inactive | inactive | 5.39% |
| CCC(C(=O)NC(N)=O)c1ccccc1 (stereo unspecified) | inactive | inactive | inactive | inactive | 8.54% |
| CC1(O)CCC(C(C)(C)O)CC1 (stereo unspecified) | inactive | inactive | inactive | inactive |  |
| CC[C@H]1OC(=O)[C@H](C)[C@@H](O[C@H]2C[C@@](C)(OC)[C@@H](O)[C@H](C)O2)C(C)[C@@H](O[C@@H]2O[C@H](C)C[C@H](N(C)C)[C@@H]2O)[C@](C)(OC)C[C@@H](C)C(=O)[C@H](C)[C@@H](O)[C@]1(C)O (stereo partly specified) | inactive | inactive | inactive | inactive | 4.6% |
| Cc1ncc(COP(=O)(O)O)c(CN)c1O | inactive | inactive | inactive | inactive | -0.583% |
| O=C(CCCN1CCN2CCCC2C1)c1ccc(F)cc1 (stereo unspecified) | inactive | inactive | inactive | inactive | -6.15% |
| CCCOc1cc(N)ccc1C(=O)OCCN(CC)CC | inactive | inactive | inactive | inactive | 1.14% [at 17.1 µM] |
| CC/C(=C(/CC)c1ccc(OP(=O)(O)O)cc1)c1ccc(OP(=O)(O)O)cc1 | inactive | inactive | inactive | inactive | 2.34% |
| N=C(N)n1cccn1 | inactive | inactive | inactive | inactive | -0.887% |
| CCCCCCCCCCCC(=O)OCC(O)CO (stereo unspecified) | inactive | inactive | inactive | inactive | 1% |
| CN1CCC(OC(=O)C(Oc2ccc(Cl)cc2)Oc2ccc(Cl)cc2)CC1 | 1 µM (active) | inactive | inactive | inactive | 2.81% |
| CCCCC/C=C\C/C=C\C/C=C\CCCCC(=O)O | inactive | inactive | inactive | inactive | -14.4% |
| CCOC(=O)[C@@H](N)CS | inactive | inactive | inactive | 0.0573 µM (active) | -2.51% |
| COC(=O)CC[C@H](N)C(=O)O | inactive | inactive | inactive | inactive | -5.51% |
| CC(C)[C@H](N)C(=O)OCC(CO)OCn1cnc2c(=O)[nH]c(N)nc21 (stereo partly specified) | inactive | inactive | inactive | inactive | 0.697% |
| CCCCCCOC(=O)c1cccnc1 | inactive | inactive | inactive | inactive | 2.38% |
| CCN(CC)CCOc1ccc2nc(N(C)C)sc2c1 | inactive | inactive | inactive | inactive | 0.178% |
| FC(F)(F)C(F)(F)C(F)(F)C(F)(F)C(F)(F)C(F)(F)F | inactive | inactive | inactive | inactive | 0.234% |
| CC(=O)Oc1cccc2c1C(=O)c1c(OC(C)=O)cc(C(=O)O)cc1C2=O | inactive | inactive | inactive | inactive | 0.316% |
| CC(CC=O)CCCC(C)(C)O (stereo unspecified) | inactive | inactive | inactive | inactive | 3.36% |
| CCCc1nc(C(C)(C)O)c(C(=O)OCc2oc(=O)oc2C)n1Cc1ccc(-c2ccccc2-c2nn[nH]n2)cc1 | inactive | inactive | inactive | inactive | 0.293% |
| CCOC(=O)c1c[nH]c2cc(OCC(C)C)c(OCC(C)C)cc2c1=O | inactive | inactive | inactive | inactive |  |
| COc1ccc2c(=O)c(C)c(-c3ccccc3)oc2c1CN(C)C | inactive | inactive | inactive | inactive | -18.3% |
| Cc1cc(-c2ccc(N=Nc3ccc4c(S(=O)(=O)O)cc(S(=O)(=O)O)c(N)c4c3O)c(C)c2)ccc1N=Nc1ccc2c(S(=O)(=O)O)cc(S(=O)(=O)O)c(N)c2c1O | inactive | 28.7 µM (active) and 14.4 µM (active) | inactive | 8.09 µM (active) |  |
| O=C(O)Cc1nn(Cc2ccc(Br)cc2F)c(=O)c2ccccc12 | inactive | inactive | inactive | inactive | 3.04% |
